Experiments:
Experiment in all cases: DAPPL (digital affinity profiling via proximity ligation, sequencing); 10 mM Tris-HCl pH 7.5, 50 mM NaCl, 1 mM DTT, 4% glycerol, room temperature, 30 min; GST-TFs on glutathione beads, 16-mer random dsDNA library, 0.1% formaldehyde crosslink after washing; high values mean tight binding
FLI1 = target: T1, FLI1 (Homo sapiens, UniProt Q01543 1-452); details: protein: recombinant; tags: N-terminal GST; dsDNA, one strand shown
T1 sequence: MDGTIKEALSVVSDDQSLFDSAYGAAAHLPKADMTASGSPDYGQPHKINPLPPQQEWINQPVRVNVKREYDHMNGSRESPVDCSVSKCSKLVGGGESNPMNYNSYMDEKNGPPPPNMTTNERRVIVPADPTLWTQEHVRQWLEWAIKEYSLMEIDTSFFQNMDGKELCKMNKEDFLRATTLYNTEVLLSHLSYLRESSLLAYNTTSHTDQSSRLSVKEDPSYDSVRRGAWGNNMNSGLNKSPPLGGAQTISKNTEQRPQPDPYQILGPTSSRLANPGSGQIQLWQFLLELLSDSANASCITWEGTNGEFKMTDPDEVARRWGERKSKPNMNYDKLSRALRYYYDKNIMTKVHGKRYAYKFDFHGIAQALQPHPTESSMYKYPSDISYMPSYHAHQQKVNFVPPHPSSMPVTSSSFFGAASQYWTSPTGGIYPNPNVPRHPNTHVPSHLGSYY
Outline: (§1)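 Yeast served to express human transcription factors as GST fusions, which were then captured on glutathione beads and labelled with DNA barcodes. Pooled with a tag-only sample, they were incubated with 200 nmole of a 16-mer random double-stranded DNA library for 30 min at room temperature in Tris/NaCl/DTT/glycerol buffer, washed, crosslinked with 0.1% formaldehyde, ligated by proximity, amplified by PCR and sequenced. Dividing each hexamer's read frequency for a factor by its frequency for the tag-only sample gives the binding signal.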

ELK1 = target: T2, ELK1 (Homo sapiens, UniProt P19419 1-428); details: protein: recombinant; tags: N-terminal GST; dsDNA, one strand shown
T2 sequence: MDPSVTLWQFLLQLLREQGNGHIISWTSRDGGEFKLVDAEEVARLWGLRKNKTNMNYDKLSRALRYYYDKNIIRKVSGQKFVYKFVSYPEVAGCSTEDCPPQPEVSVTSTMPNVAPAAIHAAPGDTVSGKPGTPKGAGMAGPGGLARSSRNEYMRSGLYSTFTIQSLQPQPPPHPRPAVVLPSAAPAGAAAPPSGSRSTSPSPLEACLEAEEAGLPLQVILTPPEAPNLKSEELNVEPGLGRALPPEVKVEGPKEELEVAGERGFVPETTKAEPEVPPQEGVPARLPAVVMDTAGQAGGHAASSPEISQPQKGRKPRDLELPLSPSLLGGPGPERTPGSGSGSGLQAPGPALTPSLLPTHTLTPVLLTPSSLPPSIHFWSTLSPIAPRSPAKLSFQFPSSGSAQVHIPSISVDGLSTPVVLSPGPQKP
Outline: as §1

GABPA = target: T3, GABPA (Homo sapiens, UniProt Q06546 1-454); details: protein: recombinant; tags: N-terminal GST; dsDNA, one strand shown
T3 sequence: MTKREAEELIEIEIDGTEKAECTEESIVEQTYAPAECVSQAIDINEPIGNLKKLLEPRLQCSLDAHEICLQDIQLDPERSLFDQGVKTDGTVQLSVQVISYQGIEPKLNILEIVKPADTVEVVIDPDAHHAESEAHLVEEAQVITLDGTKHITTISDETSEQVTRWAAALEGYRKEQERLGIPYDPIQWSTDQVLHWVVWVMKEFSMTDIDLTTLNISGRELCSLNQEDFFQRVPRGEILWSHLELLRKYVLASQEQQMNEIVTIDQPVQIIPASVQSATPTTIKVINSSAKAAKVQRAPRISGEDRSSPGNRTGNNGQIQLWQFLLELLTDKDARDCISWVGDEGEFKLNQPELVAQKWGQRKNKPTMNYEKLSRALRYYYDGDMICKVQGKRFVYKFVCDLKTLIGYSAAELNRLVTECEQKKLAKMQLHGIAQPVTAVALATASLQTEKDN
Outline: as §1

ERG = target: T4, ERG (Homo sapiens, UniProt P11308 1-479); details: protein: recombinant; tags: N-terminal GST; dsDNA, one strand shown
T4 sequence: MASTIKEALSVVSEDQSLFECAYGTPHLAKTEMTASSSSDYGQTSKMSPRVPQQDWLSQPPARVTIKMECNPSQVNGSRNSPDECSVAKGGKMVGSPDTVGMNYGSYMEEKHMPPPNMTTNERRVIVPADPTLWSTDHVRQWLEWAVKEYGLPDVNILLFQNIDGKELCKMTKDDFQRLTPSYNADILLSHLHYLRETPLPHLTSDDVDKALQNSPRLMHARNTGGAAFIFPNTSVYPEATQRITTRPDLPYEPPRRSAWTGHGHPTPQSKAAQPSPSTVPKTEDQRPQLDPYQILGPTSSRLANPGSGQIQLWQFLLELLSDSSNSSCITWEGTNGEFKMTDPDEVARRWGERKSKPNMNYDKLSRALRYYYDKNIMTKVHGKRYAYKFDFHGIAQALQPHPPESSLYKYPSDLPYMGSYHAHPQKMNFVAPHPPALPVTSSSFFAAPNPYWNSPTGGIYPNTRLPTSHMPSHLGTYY
Outline: as §1

ELF1 = ELF1 (Homo sapiens, UniProt P32519 1-619); details: protein: recombinant; tags: N-terminal GST; dsDNA, one strand shown
Outline: as §1

EHF = target: T5, EHF (Homo sapiens, UniProt Q9NZC4 1-300); details: protein: recombinant; tags: N-terminal GST; dsDNA, one strand shown
T5 sequence: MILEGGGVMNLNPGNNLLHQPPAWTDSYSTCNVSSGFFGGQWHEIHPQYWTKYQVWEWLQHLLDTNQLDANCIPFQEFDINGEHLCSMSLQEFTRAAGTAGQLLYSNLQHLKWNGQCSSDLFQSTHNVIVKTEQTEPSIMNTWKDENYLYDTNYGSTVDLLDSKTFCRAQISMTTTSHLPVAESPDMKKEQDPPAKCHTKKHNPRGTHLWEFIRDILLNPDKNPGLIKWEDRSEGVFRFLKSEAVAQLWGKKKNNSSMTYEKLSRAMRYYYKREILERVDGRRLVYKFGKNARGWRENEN
Outline: as §1

SPI1 = SPI1 (Homo sapiens, UniProt P17947 1-270); details: protein: recombinant; tags: N-terminal GST; dsDNA, one strand shown
Outline: as §1

SPIB = SPIB (Homo sapiens, UniProt Q01892 1-262); details: protein: recombinant; tags: N-terminal GST; dsDNA, one strand shown
Outline: as §1

ELK3 = target: T6, ELK3 (Homo sapiens, UniProt P41970 1-407); details: protein: recombinant; tags: N-terminal GST; dsDNA, one strand shown
T6 sequence: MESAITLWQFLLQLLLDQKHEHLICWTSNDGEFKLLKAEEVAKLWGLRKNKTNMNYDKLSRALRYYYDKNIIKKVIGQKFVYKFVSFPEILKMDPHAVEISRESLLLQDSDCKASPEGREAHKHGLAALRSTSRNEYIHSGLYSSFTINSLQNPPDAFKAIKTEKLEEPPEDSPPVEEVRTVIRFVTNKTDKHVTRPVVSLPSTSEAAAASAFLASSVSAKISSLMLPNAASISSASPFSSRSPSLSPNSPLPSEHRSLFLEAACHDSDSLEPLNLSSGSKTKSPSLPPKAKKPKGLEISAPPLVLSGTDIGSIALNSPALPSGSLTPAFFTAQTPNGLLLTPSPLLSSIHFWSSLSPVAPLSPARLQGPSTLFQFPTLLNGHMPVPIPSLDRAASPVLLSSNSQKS
Outline: as §1

FEV = target: T7, FEV (Homo sapiens, UniProt Q99581 1-238); details: protein: recombinant; tags: N-terminal GST; dsDNA, one strand shown
T7 sequence: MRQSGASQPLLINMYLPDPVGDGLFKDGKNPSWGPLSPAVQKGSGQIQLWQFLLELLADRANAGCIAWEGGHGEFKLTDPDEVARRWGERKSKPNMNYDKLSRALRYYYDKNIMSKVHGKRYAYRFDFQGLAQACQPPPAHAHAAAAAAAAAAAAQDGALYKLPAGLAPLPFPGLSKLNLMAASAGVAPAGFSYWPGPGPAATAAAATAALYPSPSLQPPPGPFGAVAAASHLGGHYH
Outline: as §1

ETV5 = ETV5 (Homo sapiens, UniProt P41161 1-510); details: protein: recombinant; tags: N-terminal GST; dsDNA, one strand shown
Outline: as §1

HSF1 = HSF1 (Homo sapiens, UniProt Q00613 1-529); details: protein: recombinant; tags: N-terminal GST; chain copies: 3; dsDNA, one strand shown
Outline: as §1

SPIC = target: T8, SPIC (Homo sapiens, UniProt Q8N5J4 1-248); details: protein: recombinant; tags: N-terminal GST; dsDNA, one strand shown
T8 sequence: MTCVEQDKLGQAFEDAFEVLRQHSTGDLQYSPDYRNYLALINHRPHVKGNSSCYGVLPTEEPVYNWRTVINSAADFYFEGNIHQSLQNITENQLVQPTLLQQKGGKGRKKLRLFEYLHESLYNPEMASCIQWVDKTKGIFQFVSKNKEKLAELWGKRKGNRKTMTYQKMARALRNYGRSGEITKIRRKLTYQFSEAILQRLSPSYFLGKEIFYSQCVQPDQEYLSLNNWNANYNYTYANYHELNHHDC
Outline: as §1

ELF4 = ELF4 (Homo sapiens, UniProt Q99607 1-663); details: protein: recombinant; tags: N-terminal GST; dsDNA, one strand shown
Outline: as §1

ELK4 = target: T9, ELK4 (Homo sapiens, UniProt P28324-2 1-405); details: protein: recombinant; tags: N-terminal GST; dsDNA, one strand shown
T9 sequence: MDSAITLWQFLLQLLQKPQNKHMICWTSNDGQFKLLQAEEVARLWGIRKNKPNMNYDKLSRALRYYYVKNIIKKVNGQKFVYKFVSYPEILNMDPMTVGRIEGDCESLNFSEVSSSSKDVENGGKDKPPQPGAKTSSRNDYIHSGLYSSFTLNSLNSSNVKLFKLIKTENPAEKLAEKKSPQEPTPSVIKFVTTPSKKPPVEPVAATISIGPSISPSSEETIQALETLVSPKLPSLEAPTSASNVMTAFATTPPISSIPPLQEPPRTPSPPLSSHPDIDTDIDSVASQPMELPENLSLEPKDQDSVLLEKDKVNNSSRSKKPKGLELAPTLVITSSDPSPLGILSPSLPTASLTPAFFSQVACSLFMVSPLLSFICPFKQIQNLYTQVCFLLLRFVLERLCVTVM
Outline: as §1

ETV2 = target: T10, ETV2 (Homo sapiens, UniProt O00321 1-342); details: protein: recombinant; tags: N-terminal GST; dsDNA, one strand shown
T10 sequence: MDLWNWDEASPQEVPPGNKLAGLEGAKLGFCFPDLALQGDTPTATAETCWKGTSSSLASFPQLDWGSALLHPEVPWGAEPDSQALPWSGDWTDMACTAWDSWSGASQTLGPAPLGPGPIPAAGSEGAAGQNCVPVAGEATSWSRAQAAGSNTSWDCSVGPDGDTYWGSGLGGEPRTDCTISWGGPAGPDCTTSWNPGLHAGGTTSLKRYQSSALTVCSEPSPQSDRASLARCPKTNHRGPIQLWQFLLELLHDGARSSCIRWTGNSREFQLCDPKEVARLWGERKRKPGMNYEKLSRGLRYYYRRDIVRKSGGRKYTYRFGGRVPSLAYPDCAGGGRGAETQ
Outline: as §1

ELF3 = target: T11, ELF3 (Homo sapiens, UniProt P78545 1-371); details: protein: recombinant; tags: N-terminal GST; dsDNA, one strand shown
T11 sequence: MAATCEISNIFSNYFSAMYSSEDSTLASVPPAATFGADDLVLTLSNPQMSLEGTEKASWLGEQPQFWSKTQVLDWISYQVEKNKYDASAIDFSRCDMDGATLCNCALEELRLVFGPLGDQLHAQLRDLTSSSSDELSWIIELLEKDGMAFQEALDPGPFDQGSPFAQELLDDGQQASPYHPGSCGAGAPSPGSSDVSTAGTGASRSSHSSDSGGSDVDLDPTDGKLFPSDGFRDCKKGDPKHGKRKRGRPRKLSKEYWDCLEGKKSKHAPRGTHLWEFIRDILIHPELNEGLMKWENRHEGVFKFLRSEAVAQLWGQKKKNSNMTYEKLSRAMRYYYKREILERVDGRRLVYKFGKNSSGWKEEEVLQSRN
Outline: as §1

CRX = CRX (Homo sapiens, UniProt O43186 1-299); details: protein: recombinant; tags: N-terminal GST; dsDNA, one strand shown
Outline: as §1

ETV1 = ETV1 (Homo sapiens, UniProt P50549 1-477); details: protein: recombinant; tags: N-terminal GST; dsDNA, one strand shown
Outline: as §1

Sequence of SPIB (Q01892 whole entry): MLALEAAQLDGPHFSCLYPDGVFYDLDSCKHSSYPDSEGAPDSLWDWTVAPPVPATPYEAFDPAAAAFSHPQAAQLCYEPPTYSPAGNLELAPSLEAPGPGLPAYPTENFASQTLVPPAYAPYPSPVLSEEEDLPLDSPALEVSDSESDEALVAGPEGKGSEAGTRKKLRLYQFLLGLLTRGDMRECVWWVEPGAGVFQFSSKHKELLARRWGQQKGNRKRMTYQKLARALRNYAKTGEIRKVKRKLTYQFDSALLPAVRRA
Sequence of ELF4 (Q99607 whole entry): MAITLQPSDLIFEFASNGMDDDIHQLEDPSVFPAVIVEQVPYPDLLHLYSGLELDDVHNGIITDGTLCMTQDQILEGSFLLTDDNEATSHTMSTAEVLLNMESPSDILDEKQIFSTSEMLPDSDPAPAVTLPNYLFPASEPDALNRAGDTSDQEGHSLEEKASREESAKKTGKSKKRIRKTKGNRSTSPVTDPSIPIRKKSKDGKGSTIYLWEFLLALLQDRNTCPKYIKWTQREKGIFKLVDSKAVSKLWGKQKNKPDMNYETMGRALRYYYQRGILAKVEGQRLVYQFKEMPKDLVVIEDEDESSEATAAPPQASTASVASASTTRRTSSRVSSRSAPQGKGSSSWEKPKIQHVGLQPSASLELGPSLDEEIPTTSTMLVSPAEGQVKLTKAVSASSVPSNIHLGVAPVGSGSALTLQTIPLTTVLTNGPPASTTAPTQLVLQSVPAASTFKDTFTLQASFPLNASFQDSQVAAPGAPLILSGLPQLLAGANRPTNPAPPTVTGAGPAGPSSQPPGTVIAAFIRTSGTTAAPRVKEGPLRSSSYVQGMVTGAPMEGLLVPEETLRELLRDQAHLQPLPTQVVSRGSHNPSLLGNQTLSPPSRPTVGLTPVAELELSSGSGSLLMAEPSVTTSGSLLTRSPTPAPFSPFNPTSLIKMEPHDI
Sequence of ETV5 (P41161 whole entry): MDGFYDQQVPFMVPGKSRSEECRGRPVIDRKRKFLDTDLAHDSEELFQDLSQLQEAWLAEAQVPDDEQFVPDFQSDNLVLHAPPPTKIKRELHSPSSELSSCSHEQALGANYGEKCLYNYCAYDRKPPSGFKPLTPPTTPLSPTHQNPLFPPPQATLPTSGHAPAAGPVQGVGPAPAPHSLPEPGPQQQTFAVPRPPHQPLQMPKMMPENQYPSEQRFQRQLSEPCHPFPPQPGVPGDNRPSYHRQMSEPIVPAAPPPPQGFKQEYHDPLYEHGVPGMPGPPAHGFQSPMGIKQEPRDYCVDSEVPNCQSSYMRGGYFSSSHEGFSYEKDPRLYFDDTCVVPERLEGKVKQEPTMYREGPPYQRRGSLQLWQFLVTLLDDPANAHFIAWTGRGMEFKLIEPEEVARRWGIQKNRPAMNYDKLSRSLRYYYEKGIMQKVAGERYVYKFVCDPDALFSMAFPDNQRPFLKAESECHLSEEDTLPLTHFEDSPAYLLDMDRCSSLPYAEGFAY
Sequence of CRX (O43186 whole entry): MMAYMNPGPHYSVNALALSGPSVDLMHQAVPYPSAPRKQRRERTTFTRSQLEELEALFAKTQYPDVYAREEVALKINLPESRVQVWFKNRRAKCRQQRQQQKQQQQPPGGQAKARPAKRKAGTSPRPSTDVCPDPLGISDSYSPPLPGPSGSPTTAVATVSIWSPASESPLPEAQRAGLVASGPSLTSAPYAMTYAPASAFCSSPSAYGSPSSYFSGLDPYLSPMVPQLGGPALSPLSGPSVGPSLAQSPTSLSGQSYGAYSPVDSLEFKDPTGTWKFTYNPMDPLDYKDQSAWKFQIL
Sequence of HSF1 (Q00613 whole entry): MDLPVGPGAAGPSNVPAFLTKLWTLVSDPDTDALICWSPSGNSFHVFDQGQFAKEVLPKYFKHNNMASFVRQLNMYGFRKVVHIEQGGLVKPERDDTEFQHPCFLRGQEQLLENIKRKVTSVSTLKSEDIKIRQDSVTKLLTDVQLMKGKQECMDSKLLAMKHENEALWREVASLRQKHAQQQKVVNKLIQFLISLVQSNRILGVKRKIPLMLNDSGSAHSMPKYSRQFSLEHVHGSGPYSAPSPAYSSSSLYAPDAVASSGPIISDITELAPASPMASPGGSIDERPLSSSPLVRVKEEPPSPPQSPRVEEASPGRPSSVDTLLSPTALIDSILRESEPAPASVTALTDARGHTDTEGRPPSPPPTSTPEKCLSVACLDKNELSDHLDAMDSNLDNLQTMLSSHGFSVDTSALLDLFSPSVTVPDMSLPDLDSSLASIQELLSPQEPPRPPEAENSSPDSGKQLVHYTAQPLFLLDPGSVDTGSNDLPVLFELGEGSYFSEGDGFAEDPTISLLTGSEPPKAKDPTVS
Sequence of ELF1 (P32519 whole entry): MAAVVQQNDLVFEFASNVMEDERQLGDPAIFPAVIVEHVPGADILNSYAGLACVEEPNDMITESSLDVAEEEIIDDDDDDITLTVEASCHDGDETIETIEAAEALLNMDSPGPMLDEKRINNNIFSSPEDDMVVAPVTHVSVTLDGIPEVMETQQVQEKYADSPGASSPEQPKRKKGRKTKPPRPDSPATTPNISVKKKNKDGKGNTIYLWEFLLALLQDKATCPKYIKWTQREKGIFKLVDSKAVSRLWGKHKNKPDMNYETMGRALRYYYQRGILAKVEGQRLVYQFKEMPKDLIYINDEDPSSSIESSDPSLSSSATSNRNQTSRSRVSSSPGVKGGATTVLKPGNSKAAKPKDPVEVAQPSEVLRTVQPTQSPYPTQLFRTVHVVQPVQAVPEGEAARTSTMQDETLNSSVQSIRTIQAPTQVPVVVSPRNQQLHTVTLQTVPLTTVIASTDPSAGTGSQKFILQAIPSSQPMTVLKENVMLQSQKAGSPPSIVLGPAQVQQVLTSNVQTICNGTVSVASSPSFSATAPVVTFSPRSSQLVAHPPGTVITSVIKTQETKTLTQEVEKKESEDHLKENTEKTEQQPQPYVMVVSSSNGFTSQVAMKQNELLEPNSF
Sequence of ETV1 (P50549 whole entry): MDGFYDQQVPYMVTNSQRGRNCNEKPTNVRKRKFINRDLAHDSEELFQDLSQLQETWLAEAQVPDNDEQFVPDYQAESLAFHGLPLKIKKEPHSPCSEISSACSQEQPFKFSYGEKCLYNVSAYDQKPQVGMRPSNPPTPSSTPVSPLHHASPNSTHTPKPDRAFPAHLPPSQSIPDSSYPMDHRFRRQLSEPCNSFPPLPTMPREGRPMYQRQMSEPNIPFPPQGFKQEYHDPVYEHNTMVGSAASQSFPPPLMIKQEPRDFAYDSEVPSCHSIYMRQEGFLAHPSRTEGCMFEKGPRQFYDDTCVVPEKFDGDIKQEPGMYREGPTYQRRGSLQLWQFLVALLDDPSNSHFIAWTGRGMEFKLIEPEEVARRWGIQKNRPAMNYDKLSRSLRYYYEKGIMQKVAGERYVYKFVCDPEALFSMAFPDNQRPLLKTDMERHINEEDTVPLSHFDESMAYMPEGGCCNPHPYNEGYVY

ATCGAC was tested, and the binding signal (FLI1) was 1.13 fold enrichment (6-mer frequency, TF over GST control), the binding signal (ELK1) was 1.11 fold enrichment (6-mer frequency, TF over GST control) and the binding signal (GABPA) was 1.17 fold enrichment (6-mer frequency, TF over GST control). The binding signal (ERG) was 1.1 fold enrichment (6-mer frequency, TF over GST control), the binding signal (ELF1) was 1.24 fold enrichment (6-mer frequency, TF over GST control) and the binding signal (EHF) was 1.12 fold enrichment (6-mer frequency, TF over GST control). The binding signal (SPI1) was 1.15 fold enrichment (6-mer frequency, TF over GST control), the binding signal (SPIB) was 1.11 fold enrichment (6-mer frequency, TF over GST control) and the binding signal (ELK3) was 1.27 fold enrichment (6-mer frequency, TF over GST control). The binding signal (FEV) was 1.12 fold enrichment (6-mer frequency, TF over GST control), the binding signal (ETV5) was 1.25 fold enrichment (6-mer frequency, TF over GST control) and the binding signal (HSF1) was 1.16 fold enrichment (6-mer frequency, TF over GST control). For the same sequence, the binding signal (SPIC) was 1.13 fold enrichment (6-mer frequency, TF over GST control), the binding signal (ELF4) was 1.21 fold enrichment (6-mer frequency, TF over GST control) and the binding signal (ELK4) was 1.26 fold enrichment (6-mer frequency, TF over GST control). The binding signal (ETV2) was 1.23 fold enrichment (6-mer frequency, TF over GST control), the binding signal (ELF3) was 1.14 fold enrichment (6-mer frequency, TF over GST control) and the binding signal (CRX) was 1.11 fold enrichment (6-mer frequency, TF over GST control). The binding signal (ETV1) was 1.16 fold enrichment (6-mer frequency, TF over GST control).

Reference: publication PMC7862700, “An all-to-all approach to the identification of sequence-specific readers for epigenetic DNA modifications on cytosine”
